Bioassay records as filed in PubChem BioAssay.
Rows were chosen to be rich in hits. Some 2.4% of all compounds tested hit in one or more screens of this group.
D2 PAM-1 = Beta-Arrestin HTS for Positive Allosteric Modulators of the Human D2 Dopamine Receptor: Potentiators; D(2) dopamine receptor (Homo sapiens), P14416; DiscoveRx D2 beta-arrestin cells, luminescence, 90 min; 100% = 57 uM dopamine signal; potentiation, % (concentration not given with the values); 360,000 tested, 0.23% active; AID 624464, 2012; in the data active = potentiation above about 50%; inconclusive = mostly about 30% to 49%
Target sequence (P14416 whole entry, looked up): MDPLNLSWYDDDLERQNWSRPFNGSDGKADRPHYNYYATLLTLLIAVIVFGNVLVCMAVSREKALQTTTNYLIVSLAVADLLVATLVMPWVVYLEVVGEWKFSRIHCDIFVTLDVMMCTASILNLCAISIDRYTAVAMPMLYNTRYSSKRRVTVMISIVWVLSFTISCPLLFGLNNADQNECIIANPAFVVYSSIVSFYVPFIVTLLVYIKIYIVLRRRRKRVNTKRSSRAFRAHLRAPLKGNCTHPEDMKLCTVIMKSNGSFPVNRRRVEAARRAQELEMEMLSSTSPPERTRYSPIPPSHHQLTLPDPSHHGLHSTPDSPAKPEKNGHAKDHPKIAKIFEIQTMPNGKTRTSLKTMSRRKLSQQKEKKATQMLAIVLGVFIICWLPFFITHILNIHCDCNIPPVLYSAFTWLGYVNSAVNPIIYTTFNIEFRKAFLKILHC
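PathHunter D2 cells, attached overnight at 37 deg C, received compound in DMSO plus dopamine at EC20 (50 nM final) for 90 min at 37 deg C. Beta-arrestin recruitment was read as luminescence after 1 h with detection reagent at ambient temperature.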
D2 ag-1 = HTS Assay for Allosteric Agonists of the Human D2 Dopamine Receptor: Primary Screen for Agonists; activation, % at 2 µM; HEK293 T-REx D2 cells, calcium flux agonist mode; 340,000 tested, 0.53% active;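 active = activation over 3 SD above normal in the single-dose calcium agonist read, cut at about 30% in these data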; note: 0% is about no effect
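Tetracycline-induced HEK293 T-REx cells with force-coupled D2 receptor, plated overnight at 30 C, loaded with no-wash calcium dye. After a 10 s baseline, compound was pin-added and calcium flux read kinetically for 180 s; calcium rises flagged agonists.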
D2 antag = HTS Assay for Allosteric Antagonists of the Human D2 Dopamine Receptor: Primary Screen for Antagonists. D(2) dopamine receptor (Homo sapiens), P14416. HEK293 TREx D2 cells, calcium flux, dopamine EC80. inhibition, % at 10 µM. 340,000 tested, 2% active. AID 485344, 2010; in the data active = inhibition above about 30%; inactive = below that, where a call was filed; note: 0% is about no effect
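Compounds are added to dye-loaded, induced HEK293 T-REx cells coupled to calcium release via D2; after a 3 min kinetic read an EC80 dopamine stimulus is given and fluorescence is recorded for 3 more min.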
D2 PAM-2 = HTS Assay for Positive Allosteric Modulators of the Human D2 Dopamine Receptor: Primary Screen for Potentiators; HEK293 T-REx D2, calcium flux, EC20 dopamine potentiation; potentiation, % at 10 µM; 340,000 tested, 0.34% active; AID 485347, 2010;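 active = potentiation over 3 SD above the plate norm, cut at about 30% in these data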; note: 0% is about no effect
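Tetracycline-induced Hek293 Trex D2 cells, force-coupled to calcium, loaded with no-wash calcium dye. Compound added with 180 s kinetic read for agonism, then EC20 dopamine and a further 180 s read for potentiation.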
D2 ag-2 = Beta-Arrestin HTS for Positive Allosteric Modulators of the Human D2 Dopamine Receptor: Agonists | D(2) dopamine receptor (Homo sapiens), P14416 | DiscoveRx PathHunter D2 beta-arrestin, luminescence, 90 min; 100% = 57 uM dopamine signal | activation, % (concentration not given with the values) | 360,000 tested, 0.084% active | AID 624465, 2012; in the data active = activation above about 40%; inconclusive = between about 15% and that limit
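DiscoveRx PathHunter D2 beta-arrestin cells (2,100/well) attached overnight, then compound-stimulated 90 min at 37 C in HBSS/10 mM HEPES/0.1% Tween-20 buffer; beta-galactosidase complementation read by luminescence after 1 h at ambient temperature. Dopamine 57 uM final (EC100) as control.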
Starred values were filed as active, the others as inactive; ? = inconclusive; · = no result shown; ! = not active in a repeat.

SMILES	D2 PAM-1	D2 ag-1	D2 antag	D2 PAM-2	D2 ag-2
CCOC1(OCC)C(c2ccc(Cl)cc2)C(C#N)(C#N)C1(OCC)OCC (stereo unspecified)	-7.5	1.1	38.5*	11.9	-2.9
CCCNC(=O)c1ccc(OC)cc1OC	-4.7	0.3	4.6	1.6	-5.4
Oc1ccc(NCc2ccccc2OCc2ccccc2F)cc1	115.5*	-0.4	16.7	4.7	14.3
CCC(C)Sc1nc2c(c(=O)[nH]c(=O)n2C)n1CC(O)COc1ccccc1C (stereo unspecified)	-1.9	0.3	30.1*	-5.8	-2.0
CSc1ccc(CCNS(=O)(=O)c2cc(-c3cc(C)no3)ccc2C)cc1	·	0.2	·	9.3	·
Cc1[nH]c2ccc(F)cc2c1CCN(Cc1cccnc1)C(=S)Nc1ccccc1	-9.3	-0.3	10.6	-7.8	-5.4
COC(=O)c1ccc(C(=O)OC)c(NC(=O)c2ccc(-c3ccccc3)s2)c1	·	-0.9	·	25.3	·
CCC(=O)N1CCc2cc(Br)cc(S(=O)(=O)CCC(=O)N(CC)Cc3ccccc3)c21	·	-0.2	·	8.7	·
CCOc1ccc(CN(C)CC(O)COC(c2ccc(OC)cc2)c2ccc(OC)cc2)cc1 (stereo unspecified)	-10.3	0.4	30.3*	-0.4	3.6
Nc1c(N(CCC2=CCCCC2)C(=O)COc2ccc(F)cc2)c(=O)[nH]c(=O)n1Cc1ccccc1	-2.9	0.7	-13.3	-8.8	0.2
O=C(/C=C/c1ccccc1)NCc1ccco1	-2.2	-0.8	-16.4	11.9	-5.6
Cn1c(CN2CCN(CC#N)CC2)c(C#N)c2ccccc21	-11.6	0.0	-12.8	-3.1	-0.3
COc1ccc(-c2[nH]ncc2CN2CCN(Cc3cccs3)CC2)cc1F	-15.2	0.7	-14.6	-21.4	-0.5
Cn1nc(C(F)(F)F)c2cc(C(=O)Nc3ccc(Cl)cc3)sc21	-36.6	1.3	64.4*	-25.0	1.9
Cc1cc(NC(=O)CCC(=O)N(c2ccc(C)c(F)c2)C(C(=O)NC2CCCC2)c2ccco2)no1 (stereo unspecified)	-3.6	·	·	-1.4	0.7
COc1ccc(Nc2nnc(-c3ccc(C)c(S(N)(=O)=O)c3)c3ccccc23)cc1	·	-0.8	·	1.0	·
CCOC(=O)c1cc(-c2ccc(OC)cc2)n(CCC(=O)NCCc2ccc(OCC)c(OCC)c2)c1C	·	0.9	·	0.0	·
CCC(C)Oc1cccc(C(=O)Nc2ccccc2N2CCOCC2)c1 (stereo unspecified)	-0.9	0.3	-1.9	2.7	0.5
Cc1cc2oc(=O)cc(CSc3nnc(-c4cccs4)o3)c2cc1C(C)C	1.2	0.5	36.4*	-9.3	-3.5
COc1ccc(-c2ccc(SCc3cccnc3)nn2)cc1OC	53.6*	·	·	·	1.0
Cc1ccc(-n2c(SCC(N)=O)nc3c([nH]c4ccccc43)c2=O)cc1	-7.5	0.0	-3.4	32.4*!	-5.5
CCc1ccc(OCC(=O)Nc2ccc(Cl)c(-c3nc4ncccc4o3)c2)cc1	·	0.3	·	6.6	·
Cc1ccc(NC(=O)NC(=O)N(C(C)C)S(=O)(=O)c2ccc(C)cc2)cc1	-8.2	6.5	43.5*	-10.3	7.5
COc1ccc(/C=N/NC(=O)C[n+]2ccccc2)c(OC)c1OC	-26.6	0.0	35.1*	-26.6	-2.6
C=CCN1CCN(C(=O)c2cc3c(s2)CCC(CC)C3)CC1 (stereo unspecified)	-40.7	-0.7	45.8*	-17.4	-6.0
SMILES	D2 PAM-1	D2 ag-1	D2 antag	D2 PAM-2	D2 ag-2
CCN(CC)CCOc1c(C)cccc1Cl	-2.0	-0.2	62.0*	-21.2	1.4
C=CCSc1ncc(CO)n1Cc1ccccc1	-9.5	0.5	36.5*	1.6	-4.5
CN(C)S(=O)(=O)c1ccc(Cl)c(NC(=O)CN2CCC(Cc3ccccc3)CC2)c1	-25.5	-4.6	42.3*	-10.3	1.9
Cc1n[nH]c(=O)c2c1nnn2Cc1ccccc1Cl	-7.6	-0.1	57.7*	-6.7	-1.4
COCCNC(=O)CN1C(=O)COc2ccc(Cl)cc21	-6.2	0.6	34.7*	-8.3	-1.2
CC(C)(C)C1CCc2c(sc(NC(=O)c3ccc(Cl)cc3)c2C(=O)NCc2ccco2)C1 (stereo unspecified)	·	0.9	·	6.2	·
CCCCCn1c(NCc2ccc(OC)cc2)nc2ccccc21	·	-0.2	·	-0.1	·
Cc1ccnn1CC(=O)N/N=C/c1cn[nH]c1-c1ccccc1	0.4	0.2	43.9*	0.7	-2.9
O=c1[nH]c2cc3c(cc2cc1C(c1nnnn1C1CCCC1)N1CCCc2ccccc21)OCCO3 (stereo unspecified)	25.1	0.6	0.7	42.7*	-2.3
CCOC(=O)Cn1c(=O)n(C2CCCCC2)c2nc(-c3ccc(CC)cc3)nc(C(N)=O)c21	·	-1.4	·	1.3	·
CCn1nc(-c2ccccc2)c(-c2ccccc2)c(C(=O)OCCOC)c1=O	·	0.3	·	23.0	·
Cc1cc(C)cc(C(=O)Nc2ccc(-c3nc4ncccc4o3)cc2)c1	·	-1.4	·	11.6	·
O=C(c1ccc([N+](=O)[O-])cc1)N1c2ncnn2C2(CCCCC2)[C@@H]2CCCC[C@@H]21	·	-1.5	·	-4.1	·
COc1cc(C(=O)Nc2ccc(Cl)c([N+](=O)[O-])c2)cc(OC)c1OC	-17.5	2.5	36.7*	-14.3	1.4
Cc1cc(Nc2ccccc2F)n2nc(-c3ccccc3)nc2n1	·	-0.8	·	-13.6	·
O=C1C(NS(=O)(=O)c2cccs2)=C(N2CCN(Cc3ccccc3)CC2)C(=O)c2ccccc21	-18.2	-0.9	39.1*	-23.2	7.2
CN(C)c1ccc(C(=O)N2CCCC(N3CCN(Cc4ccc5c(c4)OCO5)CC3)C2)cc1 (stereo unspecified)	-43.9	1.0	31.6*	-22.6	-4.8
O=C(NCCCN1CCCCC1)c1ccc2c(c1)NC(=O)C(N1CCCCC1)S2 (stereo unspecified)	-47.8	-0.4	46.9*	-21.1	-5.5
Cc1cc(Cl)ccc1OCC(=O)NNC(=O)CCOc1ccccc1	-3.0	-0.9	31.1*	4.0	-1.4
Cn1c(=O)c2c(nc(-n3ccnc3)n2Cc2ccc([N+](=O)[O-])cc2)n(C)c1=O	-13.9	-0.1	30.6*	-0.5	-3.0
COc1ccc(C(=O)Nc2ccccc2N2CCOCC2)cc1[N+](=O)[O-]	-9.9	1.7	1.1	9.7	-1.6
CCC1CCC(N2CCN(c3ccccc3F)CC2)CC1 (stereo unspecified)	1.5	17.9	36.7*	-24.2	4.6
